In PubChem BioAssay AID894 (National Center for Advancing Translational Sciences (NCATS), 2007) one finds activity change, negative = inhibition and Potency data, which are given here for 46 compounds.

Several values for one entry are separate records, joined by “and”; a condition that tells them apart may be missing. Equal values may be shown once. Out of some 150,000 compounds screened, about 6,500 (4.3%) were called active. Not shown: some 12% with an inconclusive outcome. For the sample, actives were picked, then their nearest neighbours and some compounds at random. The source holds several records for some structures; these can differ, active in one and inactive in another. A number with no mark means an inactive call. Calls follow the shape of the dose curve; as a rule, active = well fitted inhibition curve with a large enough effect (not every such curve was filed as active); inconclusive = small, poorly fitted or top-dose-only effect, or another doubt; inactive = no such curve, though single readings can be large or run the other way.
% is scaled to controls: 0 for no effect and ±100 for the full control effect; potency is read from the fitted curve at half-maximal effect.

Chain of 15-hydroxyprostaglandin dehydrogenase [NAD(+)] (Homo sapiens) (P15428 whole entry, looked up): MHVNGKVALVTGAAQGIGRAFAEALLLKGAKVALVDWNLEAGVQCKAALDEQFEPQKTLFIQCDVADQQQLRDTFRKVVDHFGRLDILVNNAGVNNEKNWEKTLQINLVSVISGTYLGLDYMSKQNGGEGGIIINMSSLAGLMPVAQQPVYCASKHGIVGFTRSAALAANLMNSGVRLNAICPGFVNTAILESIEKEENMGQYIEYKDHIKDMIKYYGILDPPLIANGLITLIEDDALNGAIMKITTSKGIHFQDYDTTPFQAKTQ

This test has as its target 15-hydroxyprostaglandin dehydrogenase [NAD(+)] (Homo sapiens) (UniProt P15428). Kind of test: qHTS Assay for Inhibitors of HPGD (15-Hydroxyprostaglandin Dehydrogenase). The conditions noted are these: purified HPGD, NADH fluorescence kinetic, PGE2 substrate; activity change, negative = inhibition: active compounds read low. In a few lines:
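NADH formation kinetics: reaction with 30 uM PGE2 and 1 mM NAD+ (final), 20 nM enzyme, Tris-HCl pH 8 with Tween 20, after 15 min compound preincubation at room temperature. Fluorescence change, last versus first of five reads.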
(In general: qHTS replaces the single test concentration by a dilution series.)
On to `C#CCNc1nc(C(C)C)nc2c1nnn2Cc1ccccc1F`, for which the activity change, negative = inhibition is -2.63%. Consider `O=C(Nc1ccn(Cc2ccc(F)cc2)n1)c1ccncc1`, for which the activity change, negative = inhibition was 1.11%. On the same count and under the same terms, the result for `COc1ccc(/C=N/NC(=O)c2ccc(Cl)cc2)cc1COC(C)=O` reads -5.1%. Take `COc1ccccc1-n1cnc2cc(C(=O)NCC3CCCO3)ccc21` (configuration not stated): the Potency was 12.6 µM (active). Consider `N=c1c2c3c(sc2ncn1N)CCCCC3`, for which the activity change, negative = inhibition was -10.1%. Consider `COCCNc1cc(NCCOC)c([N+](=O)[O-])cc1[N+](=O)[O-]`, for which the activity change, negative = inhibition is -9.02%.

As for `CCOC(=O)NCc1ccc2c(c1)OCO2`, the activity change, negative = inhibition is -9.86%.

In the case of `NC1=C([N+](=O)[O-])C(c2ccccc2)C2=C(CCCC2=O)O1` (configuration not stated), the Potency was 20 µM (active). For `COc1ccc(CC(=O)Nc2cc(S(=O)(=O)N3CCCCC3)ccc2N2CCN(C)CC2)cc1`, the activity change, negative = inhibition is -7.18%.

Take `CCCCCCCC[C@@H](O)/C=C/C=C/C=C\[C@@H](O)CCCC(=O)O`: the activity change, negative = inhibition was -0.184%. Take `COCCn1c(=O)[nH]c(=O)c2cc(C(=O)c3cc(OC)ccc3O)cnc21`: the Potency was 25.1 µM (active).

Consider `Cc1ccc(C(=O)NC2CCN(C(=O)N3CCOCC3)CC2)cc1`, for which the activity change, negative = inhibition is -4.3%. Turning to `O=C(c1ccc(S(=O)(=O)c2ccccc2)cc1)N1CCCCCC1`, the Potency was 17.8 µM (active). As for `CCc1c(C)[nH]c(=S)c(C#N)c1C`, the Potency is 35.5 µM (active). In the case of `O=C(NCCN1CCOCC1)c1cc(Sc2cccc(Cl)c2)nc2ccccc12`, the activity change, negative = inhibition was -1.7%.

Take `COc1ccc(N2C(=O)C(CC(=O)Nc3ccc(F)cc3)N(CCc3cccs3)C2=O)cc1` (configuration not stated): the activity change, negative = inhibition was -5.46%.

Regarding `C=CCNC(=S)NNC(=O)c1ccc(Br)o1`, the activity change, negative = inhibition is -14.9%. Still for that read-out and setting: in the case of `Cc1cccc(-n2c(N)cc(=O)nc2SC(C)C(=O)NC2CCCCC2)c1` (configuration not stated) it was -19.7%; in that of `CC(=O)[C@H](C(c1ccccc1)N1CCOCC1)N1CCOCC1` (some centres not stated), -6.44%. For the compound `CC1(c2ccccc2)CC(C)(C)N(C(=O)c2cc([N+](=O)[O-])cc([N+](=O)[O-])c2)c2ccccc21` (configuration not stated), the activity change, negative = inhibition is -4.13%. With `O=C(CN1CCN(S(=O)(=O)c2ccc(Br)cc2)CC1)Nc1ccccc1C(=O)c1ccccc1`, the activity change, negative = inhibition was -12.5%. The same measure, in the same setting: the result for `Cc1ccccc1Cn1nc(C)c(NC(=O)C(F)(F)F)c1C` reads 0.212%. As for `Cc1ccc(C2C3=C(Nc4[nH]n(-c5ccccc5)c(=O)c42)c2ccccc2C3=O)cc1` (configuration not stated), the activity change, negative = inhibition was -23.6%. Consider `O=C(OCC(=O)c1cccs1)C1=COCCO1`, for which the activity change, negative = inhibition was -17.4%. Turning to `Cc1ccc2c(c1)C1CN(C)CCC1N2C(=O)c1ccccc1NS(=O)(=O)c1ccc(F)cc1C` (configuration not stated), the activity change, negative = inhibition was -6.43%. Regarding `Cc1cccc(N2C(=O)SC(N(CC(=O)O)c3cccc(C)c3)C2=O)c1` (configuration not stated), the activity change, negative = inhibition was -14.2%. Still for that read-out and setting: the result for `CC(C)(C)CC(C)(C)NCC(O)COCCOc1ccc(Br)cc1` (configuration not stated) reads -5.61%; that for `COCCNC(=O)COc1ccccc1C`, -18.6%.

`CCOC(=O)c1ccc(N2C(=O)CC(Sc3nc(O)c(CC)c(=O)[nH]3)C2=O)cc1` (configuration not stated): the activity change, negative = inhibition was -10.7%. Turning to `Nc1nc(CC(=O)CSc2ccc(Cl)cc2)nc(Nc2ccc(F)cc2)n1`, the activity change, negative = inhibition was -7.75%. For `Cc1ccc(C(=O)C(=S)N2CCOCC2)cc1`, the activity change, negative = inhibition was -3.51%. `Cc1c(NC(=O)c2cccnc2)c(=O)n(-c2ccccc2)n1C`: the activity change, negative = inhibition was 4.69% and -0.99%. For the compound `Cc1[nH]n(-c2cccc(Cl)c2)c(=O)c1-c1ccc(Cl)cc1`, the activity change, negative = inhibition is -13%. On the same count and under the same terms, in the case of `CCOC(=O)c1sc(NC(=O)c2ccncc2)nc1C` it was -16.2%; in that of `Cc1cc(=O)n2nc(N3CCCC(C(=O)NCCC4=CCCCC4)C3)sc2n1` (configuration not stated), -11.9%. Consider `CC(CNC(=O)c1ccc(Br)o1)NC(=O)c1ccc(Br)o1` (configuration not stated), for which the activity change, negative = inhibition is -8.51%.

For the compound `CCOc1ccc(C(=O)Nc2nccs2)cc1[N+](=O)[O-]`, the activity change, negative = inhibition is -16.3%.

Consider `O=C1c2ccccc2C(O)N1Cc1ccccc1Cl` (configuration not stated), for which the Potency was 12.6 µM (active).

For the compound `CC(C)Nc1ncnc2c1nnn2Cc1ccccc1`, the Potency is 28.2 µM (active).

As to `CN(C)/C=C/C(=O)c1ccccc1F`, the activity change, negative = inhibition is -27.4%. Regarding `C=CCC1CCC(=O)N2CCCC12` (configuration not stated), the activity change, negative = inhibition is -1.41%. For the compound `CNC(=O)c1csc(-c2ccccc2)n1`, the activity change, negative = inhibition is -8.99%.

With `O=C(Nc1ccccc1)c1cc2ccccc2[nH]1`, the activity change, negative = inhibition is -6.75%. `O=C(NCCCCCCNC(=O)NCc1ccco1)NCc1ccco1`: the activity change, negative = inhibition was -9.22%.

Take `O=C(COc1cccc(F)c1)Oc1ccc(C(=O)c2ccccc2)cc1`: the Potency is 7.94 µM (active). For the compound `CC(Cc1ccccc1)C(=O)N(C)Cc1ccccc1` (configuration not stated), the Potency is 5.01 µM (active) and the activity change, negative = inhibition was -12.5%.
